# Out of some 300,000 compounds screened, about 5,200 (1.7%) were called active. Shown is part of a subset that was picked to be rich in actives. Unmarked numbers belong to inactive results.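 How the source made its calls: active means mean replicate activation of at least 50% with a set share of replicates each reaching 50%; inconclusive means only one of those two conditions met; inactive means mean below 50% and too few replicates reaching it.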
# Test: HSF-1 response element luciferase induction – NIH3T3-HGL cells, MG132 stress, luminescence, single point, primary screen (AID 504408);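 further: 0% = median of the neutral control wells and 100% = twice that signal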
# Conditions: NIH3T3-HGL HSF-1 luciferase reporter, MG132, 8 h; at 9 µM; stronger effect = higher value; 100% = twice DMSO control signal
row,Structure (SMILES),activation
1,O=S(=O)(Nc1cccc(-c2ccc(N3CCOCC3)nn2)c1)c1ccc(Cl)c(Cl)c1,5.14%
2,COc1ccc(-c2cn(-c3ccc(OC)cc3)c(=S)[nH]2)cc1,56.7% (active)
3,CC1CCN(C(=O)c2cccc(S(=O)(=O)N3CCCc4ccccc43)c2)CC1,9.01%
4,CC(Oc1ccc(Cl)cc1)C(=O)Nc1ncccn1 (centres undefined),9.27%
5,O=C(NCCc1c[nH]c2ccccc12)c1cccc(Br)c1,7.52%
6,COCCCNC(=O)/C=C/c1ccc(OCc2c(F)cccc2Cl)cc1,0.816%
7,CCc1ccc(N(CC(=O)Nc2sc3c(c2C(=O)OC)CCCC3)S(C)(=O)=O)cc1,59.7% (active)
8,CNc1nc(Nc2ccc(C)c(Cl)c2)nc(N)c1[N+](=O)[O-],76.4% (active)
9,CCCNC(=O)CCn1cc(-c2ccc(OC)cc2)nc1CCN,-10.4%
10,COc1ccc(C(=O)n2nc(-c3ccc(C)cc3)nc2N)cc1OC,-1.25%
11,COc1ccc(C(C(=O)NC(C)(C)C)N(C(=O)Cn2nnc3ccccc32)c2ccc(C(C)=O)cc2)cc1O (centres undefined),1.15%
12,Cc1ccc(S(=O)(=O)Nc2nc3ccccc3s2)cc1[N+](=O)[O-],9.23%
13,COc1ccccc1CNS(=O)(=O)c1cc2c3c(c1)CCC(=O)N3CCC2,14.6%
14,CN(C)c1ccnc(Oc2ccc(F)cc2)c1C#N,3.38%
15,COc1ccc(S(=O)(=O)Nc2ccc3c(c2)OCO3)cc1Cl,-5.83%
16,O=C1CCCC(O)=C1C=NCCc1ccccc1,21%
17,Nc1scc(-c2ccncc2)c1Cl,11.5%
18,Cc1csc(NC(=O)CSc2nc(=O)n(CCCN(C)C)c3c2CCC3)n1,-4.76%
19,O=C(Nc1ccc(F)c([N+](=O)[O-])c1)C1CCCO1 (centres undefined),9.04%
20,O=C(CSCc1ccc(Br)cc1)Nc1ccc(S(=O)(=O)N2CCCCCC2)cc1,25.6%
21,Nc1ccccc1/C=N\N=C/c1ccccc1N,1.94%
22,Cc1ccc(C(=O)CSc2nnc(Cn3nnc4ccccc43)n2C)cc1,43.4%
23,CCOc1ccc(CCNC(=O)COC(=O)c2c(OC)cccc2OC)cc1OCC,-2.88%
24,O=c1[nH]c(/C=C/c2cccc(Br)c2)nc2ccccc12,58.9% (active)

row,Structure (SMILES),activation
1,O=C(NNC(=O)c1ccco1)Nc1ccccc1,12.4%
2,CC(=O)Nc1ccc(-c2csc(NC(=O)Nc3ccccc3)n2)cc1,-8.14%
3,COC(=O)c1sc(NC(=O)c2csc3c2CCCC3)nc1C,30.2%
4,CCN1C(=O)[C@H]2[C@@H](c3ccc(SC4CCCCC4)c(OC)c3)N[C@@](Cc3ccccc3)(C(=O)OC)[C@H]2C1=O,-7.66%
5,CCCC(=O)N(CCN1CCOCC1)c1nc2ccc(OCC)cc2s1,5.04%
6,CN(C)CCCn1c(N)c(C#N)c2nc(C#N)c(C#N)nc21,76.2% (active)
7,CCOc1ccc(S(=O)(=O)Nc2ccc(C(=O)NCCCN3CCCC3=O)cc2)cc1,4.33%
8,CCOc1cc(C(C(=O)NCC2CCCO2)N(C(=O)Cn2nnc3ccccc32)c2cccc(OC)c2)ccc1O (centres undefined),-1.11%
9,CN(Cc1c(F)cccc1Cl)C(=O)CNC(=O)c1ccc2c(c1)OCO2,-4.62%
10,O=C(NCCC1CCCCN1S(=O)(=O)c1cccs1)C(=O)Nc1ccc(F)cc1F (centres undefined),-7.29%
11,COc1ccccc1C(=O)NC(CCSC)C(=O)NNC(=O)c1ccccc1C (centres undefined),-15.3%
12,CCOc1ccc(NC(=O)CSc2nc3ccccc3c(=O)n2Cc2cccs2)cc1,-10.7%
13,O=C(OCCOCn1cc(Br)c(=O)[nH]c1=O)c1ccccc1,-0.69%
14,COc1ccc(C2CC(c3ccccc3)=NN2C(=O)c2ccc(Cl)c([N+](=O)[O-])c2)cc1 (centres undefined),73.2% (active)
15,COc1ccc(-c2cc(C(=O)n3cnc4ccccc43)c3ccccc3n2)cc1,-1.65%
16,CCOc1ccc2nc(Nc3nc4ccc(NC(C)=O)cc4s3)sc2c1,36.7%
17,CC(=O)c1ccc(NC(=O)C2CCCN2S(=O)(=O)c2cccs2)cc1 (centres undefined),-4.67%
18,CC(=O)Nc1cccc(C(=O)OCC(=O)Nc2nnc(-c3ccccc3)o2)c1,-13.5%
19,CSc1ccc(/C=C2\NC(=O)NC2=O)cc1,20.8%
20,O=c1c(-c2cccc(Cl)c2)c[nH]n1-c1ccccc1,7.2%
21,Cc1ccc2nc(-c3ccc(SCC(=O)Nc4cc(C)on4)nc3)[nH]c2c1,55.5% (active)
22,COc1ccccc1CCNC(=O)C(=O)NCCC1CCCCN1S(=O)(=O)c1cccs1 (centres undefined),18%
23,COc1ccc(C(=O)n2nc(C)c(Br)c2C)cc1OC,6.57%
24,Cc1cc(C)cc(NC(=O)COc2coc(CN3CCN(c4ccccc4)CC3)cc2=O)c1,1.43%

row,Structure (SMILES),activation
1,COc1ccccc1CCC(=O)OCC(=O)N1CCN(S(=O)(=O)c2ccc(C)cc2C)CC1,25.7%
2,CCc1ccc(NC(=O)c2ccc(Cn3cc([N+](=O)[O-])cn3)cc2)cc1,-1.45%
3,C/C(=N\Nc1ncc(Cl)cc1Cl)c1cccs1,-33.8%
4,CCN(Cc1ccccc1)S(=O)(=O)c1cc2c3c(c1)CCN3C(=O)CC2,23.7%
5,Cc1ccc(-n2c(C)cc(/C=N/Nc3ccc([N+](=O)[O-])cn3)c2C)c(C)c1,57.8% (active)
6,CC1CCCCC1NC(=O)/C(C#N)=C/C=C/c1ccccc1[N+](=O)[O-] (centres undefined),53.4% (active)
7,Cc1cc(C)c2c(NC(=O)C3CC3)nn(C)c2n1,56.3% (active)
8,CN(/N=C/c1ccccc1)C(=S)c1ccccc1,9.01%
9,COCCOC(=O)C1=C(C)N=c2s/c(=C\c3cccs3)c(=O)n2C1c1cccs1 (centres undefined),20%
10,CN(C)CCn1c2c(c(SCC(=O)NCc3ccccc3)nc1=O)CCC2,4.29%
11,COc1ccc(C(=O)CN2C(=O)NC3(CCc4ccccc43)C2=O)c(OC)c1 (centres undefined),-14%
12,Nc1c(-c2ccccc2)nnn1Cc1ccccc1,17.5%
13,CCN1CCN(C(c2cccnc2)c2cc(Cl)c3cccnc3c2O)CC1 (centres undefined),-83.7%
14,CC(=O)Nc1ccc(N2C(=O)C3C4CC(=O)C(c5ccccc54)C3C2=O)cc1 (centres undefined),63.1% (active)
15,CC1(C)CC(N2CCN(C(c3ccccc3)c3ccccc3)CC2)=CC(=[N+]2CCCCC2)C1,59.1% (active)
16,COc1ccc(Cl)cc1NC(=O)CNc1ccccc1F,2.49%
17,CCCC(=O)Nc1nc2ccc(NC(=O)c3c(F)c(F)c(OC)c(F)c3F)cc2s1,-10.9%
18,Cc1ccc(C(=O)N/N=C/c2cccc3ccccc23)cn1,15.6%
19,O=[N+]([O-])c1ccccc1/C=C/CN1CCC(O)CC1,-18.5%
20,CCc1noc(C)c1C(=O)Nc1nc(-c2ccccc2)cs1,6.16%
21,Nc1cc(N)nc(SCc2ccc(Cl)cc2)n1,-15.7%
22,O=C(CNC(=O)c1cc2c(s1)CCC2)Nc1ccccc1Br,14.7%
23,CCC(=O)NC(=S)Nc1ccc(NC(=O)c2ccco2)c(Cl)c1,7.81%
24,O=C(NCCc1ccccc1)c1ccc2c(c1)N(Cc1ccccc1)CCS2,82.5% (active)

row,Structure (SMILES),activation
1,CCOc1ccc(NS(=O)(=O)c2ccc(C(=O)NC3CCN(Cc4ccccc4)CC3)cc2)cc1,-18.5%
2,CCOc1ccc(S(=O)(=O)NCCSc2ccccc2)cc1,61.2% (active)
3,O=C(CCN1C(=O)C2CCCCC2C1=O)Nc1ccc(OC(F)F)cc1 (centres undefined),20.6%
4,O=C(C(Cl)Cl)N1CCN(c2ccccn2)CC1,3.47%
5,Cc1cc(C)c(S(=O)(=O)n2cc(C(C)C(N)C(=O)O)c3ccccc32)c(C)c1 (centres undefined),0.109%
6,CCn1c2ccccc2c2cc(NC(=O)C/C(C)=N/NC(=O)c3ccccc3N)ccc21,87.9% (active)
7,Cc1cc(C(=O)N2CCN(c3ccccn3)CC2)c(C)o1,62.2% (active)
8,Cc1ccc(NS(=O)(=O)c2ccc(C(=O)NCCCN3CCOCC3)cc2)cc1,-3.65%
9,CCOC(=O)c1cccc(NC(=O)CCOc2ccccc2)c1,9.76%
10,Cc1cc(C)c(-c2c(O)c3ccccc3n(C)c2=O)c(C)c1,-9.47%
11,O=C(c1cc(-c2ccc(Cl)s2)nc2ccccc12)N1CCOCC1,0.352%
12,O=C(Cc1ccc(-c2ccccc2)cc1)NC(c1ccccc1)c1ccccc1,0.938%
13,Cc1cccc(NC(=S)Nc2ccc(Br)cc2)c1,46.2%
14,CNC(=O)c1ccc(NC(=O)c2cccc(C(F)(F)F)c2)cc1,9.95%
15,Cc1noc(C)c1CSCC(=O)Nc1ccc(Br)cc1Cl,1.94%
16,Cc1[nH]c(=O)c(C(=O)/C=C/c2ccccc2)c2c1CCCC2,71% (active)
17,CC(NC(=O)c1ccccc1SCC(=O)N1CCCC1)c1ccccc1 (centres undefined),-5.63%
18,CCOC(=O)c1c(C)[nH]c(C(=O)OCC(=O)c2ccc(OC)cc2OC)c1C,-6.52%
19,CCOc1ccc(CC(=O)NCCS(=O)(=O)N2CCN(c3ccccc3)CC2)cc1,3.03%
20,CC(C)(C)C(=O)COC(=O)c1cc(S(=O)(=O)N2CCCCC2)ccc1N1CCOCC1,-1.57%
21,Cc1ccc(-n2ncc3c(N4CCN(c5ccc(F)cc5)CC4)ncnc32)c(C)c1,57.9% (active)
22,O=C(NCc1ccccn1)Nc1ccc(Cl)cc1,-2.45%
